Laboratory results from PubChem BioAssay (EPA / NIEHS).
The source made the active and inactive calls. The calls were made as follows: active = hit-call score of the fitted dose curve at least 0.9, where 1 is the maximum; inactive = score below 0.9.

assay: BSK_BT_Bcell_Proliferation: Viability Assessment in the BioMAP Diversity Plus: BT Assay for B cell Proliferation (AID 2284227); settings: primary human B cells with PBMC
Procedure: BSK_BT is a cell-based, multiplexed-readout assay that uses B cell and peripheral blood mononuclear cells, a human vascular primary cell co-culture, with measurements taken at 24 hours after chemical dosing in a microplate: 96-well plate.BSK_BT_Bcell_Proliferation is an assay component measured in the BSK_BT assay. It measures protein content, a form of viability reporter, as detected with absorbance signals by Sulforhodamine staining technology.Data from the assay component BSK_BT_Bcell_Proliferation was analyzed at the endpoint, BSK_BT_Bcell_Proliferation, in the positive analysis fitting direction relative to DMSO as the negative control and baseline of activity. Using a type of viability reporter, gain or loss-of-signal activity can be used to understand cellular changes in viability. To generalize the intended target to other relatable targets, this assay endpoint is annotated to the 'cell cycle' intended target family, where the subfamily is 'proliferation'.
The levels of cell surface (or secreted, indicated by the prefix "s") biomarker endpoints were measured by ELISA. Overt cytotoxicity to cells in confluent adherent cultures (all systems other than the BT system) was assessed by measuring total protein levels using sulforhodamine B (SRB) staining in parallel cultures at the time of biomarker measurements, indicated as SRB endpoints. For proliferation assays for adherent cell types, individual cell types are cultured at sub-confluence and relative cell numbers quantified by SRB staining at time points optimized for each system (48 h: 3C and CASM3C systems; 72 h: BT and HDF3CGF systems; 96 h: SAg system). SRB was performed by staining cells with 0.1% SRB after fixation with 10% TCA and reading wells at 560 nm.Viability and proliferation of PBMC (T cells) was quantified by Alamar Blue reduction for the SAg and BT systems. For PBMC viability (referred to as PBMC Cytotoxicity within the assay endpoint names), cells were plated (75,000/well in a 96-well plate) and then chemical samples added for 1 h before addition of activators, SEB and TSST-1 (20 ng/mL final concentration each). Cells were incubated for 90 h. Then, Alamar Blue (20 uL/well) (Invitrogen, Cat DAL1100) was added for 6 h, and the plates were read with a fluorescence microplate reader at 546/580 nm (excitation/emission). For PBMC proliferation, cells were plated and activated as above but incubated for only 16 h prior to addition of Alamar Blue. Plates were read after 6 h.

Compound | outcome | AC50
c1ccc(-c2ccccn2)nc1 | inactive | 
COCc1c(C(C)C)nc(C(C)C)c(/C=C/[C@@H](O)C[C@@H](O)CC(=O)O)c1-c1ccc(F)cc1 |  | 0.24 µM (active)
CC1OC1C1CCC2(C)OC2C1 (configuration not stated) | inactive | 
CCCCC/C=C\C/C=C\CCCCCCCC(=O)OC |  | 26.3 µM (active)
O=C(Cl)c1cc(C(=O)Cl)cc(C(=O)Cl)c1 |  | 29.3 µM (active)
CC(C)(c1cc(Br)c(OCCO)c(Br)c1)c1cc(Br)c(OCCO)c(Br)c1 |  | 21.2 µM (active)
N#[N+]c1ccc2c(S(=O)(=O)[O-])cccc2c1O | inactive | 
CCCCC(CC)COC(=O)c1ccccc1O (configuration not stated) | inactive | 
COc1ccc2nc(N)sc2c1 | inactive | 
C=CCOc1c(Br)cc(Br)cc1Br | inactive | 
c1ccc2c(c1)ccc1cc3c(ccc4ccccc43)cc12 | inactive | 
C/C=C\C/C=C/CCCCCCCCOC(C)=O |  | 28 µM (active)
O=c1c2ccccc2oc2ccccc12 | inactive | 
C=CCOCC(O)CCl (configuration not stated) | inactive | 
CCOc1nc(F)cc2nc(S(=O)(=O)Nc3c(Cl)cccc3C(=O)OC)nn12 | inactive | 
O=C(Nc1ccccc1SSc1ccccc1NC(=O)c1ccccc1)c1ccccc1 |  | 5.95 µM (active)
C=CC=CC=CCCCCC | inactive | 
O=Nc1ccc(O)cc1 | inactive | 
CCO[Si](CCCN=C=O)(OCC)OCC | inactive | 
CCCCCCCCCCCCCCCC[N+](C)(C)CC |  | 1.81 µM (active)
C#CC1(O)CC[C@H]2[C@@H]3CCC4=CCCC[C@@H]4[C@H]3CC[C@@]21C (some centres not stated) |  | 30.1 µM (active)
CCCCNc1ccc(NCCCC)c2c1C(=O)c1ccccc1C2=O | inactive | 
CCCCCCCCc1ccc(Nc2ccc(CCCCCCCC)cc2)cc1 | inactive | 
S=C(NC1CCCCC1)NC1CCCCC1 |  | 31.2 µM (active)
C=CC(=O)OCC(Br)CBr (configuration not stated) |  | 20 µM (active)
CC(C)C(=O)C(C)C | inactive | 
c1ccc2c(c1)ccc1ncccc12 | inactive | 
